Results as given in PubChem BioAssay.
For some assays here: Results with a measured potency or affinity are listed apart. Calls of active or inactive are those of the source. How the calls were made is not given here.

biological target: Plasmodium falciparum protein kinase 6 (PK6, PF3D7_1337100) (UniProt Q8IDW1); test: PfPK6 kinase inhibitors, biochemical, TCAMS library (AID 1159586); conditions: recombinant PfPK6, Kinase-Glo ATP depletion luminescence
Sequence (Q8IDW1 1-305): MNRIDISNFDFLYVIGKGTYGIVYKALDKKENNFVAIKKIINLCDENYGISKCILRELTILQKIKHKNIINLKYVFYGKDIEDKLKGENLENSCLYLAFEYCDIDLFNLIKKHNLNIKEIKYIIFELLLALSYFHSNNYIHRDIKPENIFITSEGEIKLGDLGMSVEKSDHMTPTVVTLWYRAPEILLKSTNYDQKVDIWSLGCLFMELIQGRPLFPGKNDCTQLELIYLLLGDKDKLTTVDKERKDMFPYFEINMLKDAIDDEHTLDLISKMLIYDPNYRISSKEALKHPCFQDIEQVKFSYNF

outcome, inactive:
O=C(N[C@@H](Cc1ccccc1)C(=O)NC1CCCCC1)c1ccc(O)c(-c2ccc(Cl)c(Cl)c2)c1, O=[N+]([O-])c1ccc2nc(Nc3cccc(C(F)(F)F)c3)c(Nc3cccc(C(F)(F)F)c3)nc2c1, C[C@H](Cc1ccc(CCc2ccc(C[C@@H](C)NC[C@H](O)c3cccc(Cl)c3)cc2)cc1)NC[C@H](O)c1cccc(Cl)c1, COc1ccc2nccc([C@@H](O)CN3CCC(NCc4cc5ccccc5[nH]4)CC3)c2n1, C=CCc1cccc(OC)c1OCCCON1C(N)=NC(N)=NC1(C)C, Cc1ccc2nc(-c3ccc(C=CC(=O)NC4CCN(Cc5ccccc5)CC4)cc3)[nH]c2c1, CCOc1c(OC)ccc2c1CCN(CCN1CCC(CNC(=O)c3ccc(-c4ccc(C#N)cc4)cc3)CC1)C2, Nc1ncc(-c2ccc(F)cc2)c2ccc(-c3cccc(F)c3)cc12, O=C(NCc1ccc(F)cc1)c1cc(Br)cc(N2CCN(c3ccncc3)CC2)c1, O=C(Nc1ccc(Cl)c(Cl)c1)N[C@H]1CCN(CCCCCNC(=O)[C@@H]2C[C@H]2c2ccc(Cl)c(Cl)c2)C1, CCOC(=O)c1ccc(COc2ccc(C)nc2)cc1, CC(=O)Oc1cc(C(=O)Nc2ccc(Cl)cc2)cc2ccccc12, O=C(NC1CCN(c2ccnc3cc(Cl)ccc23)C1)c1ccccc1F (stereo not given), COc1cccc2cc(C(=O)N[C@@H](CC(C)C)C(=O)N[C@H](/C=N/N3CCCC3=O)Cc3ccccc3)oc12, O=c1cc(NCCCNCc2csc(Br)c2Sc2ccc(Cl)cc2)[nH]c2ccccc12, CS(=O)(=O)Cc1ccc(Nc2nccc(NC3CCN(c4nccc(C(F)(F)F)n4)CC3)n2)cc1, CCOc1cc2c(cc1OCC)C(c1ccc(O)c(Cl)c1)NCC2 (stereo not given), COc1cc(CN2CCC(C(=O)Nc3ccc(-c4cccc(C)c4)cc3)CC2)ccc1O, CCCCCCn1c(Sc2ccc(C#N)c([N+](=O)[O-])c2)nnc1-c1ccc(N(C)C)cc1, Cc1ccc(NC(=O)c2ccc(N3CCN(c4ccncc4)CC3)cc2)cc1F, Cc1cccc2[nH]c(-c3cccc(-c4ccc(CNCc5cccc(N)c5)cc4)c3)nc12, O=C1OC2(CN1CC1CCN(Cc3ccc(O)c(Cl)c3)CC1)c1ccccc1-c1ccccc12, CCCN(Cc1nnc(-c2cccs2)o1)C(=O)CSc1nnnn1-c1ccc(C)c(C)c1, CCN1C(=O)N(CCC(C)C)C2(CCN(Cc3ccc(OC)cc3O)CC2)C1=O, COc1ccc2c(NN=Cc3cccc([N+](=O)[O-])c3)cc(C)nc2c1, Cn1cncc1C(=O)Nc1cccc(-c2cccc(-c3nc4ccc(C(F)(F)F)cc4[nH]3)c2)c1, N#Cc1ccc(-c2ccc(OCC(O)CN3CCCN(C(=O)C(c4ccc5c(c4)OCO5)N4CCN(C/C=C/c5ccccc5)CC4)CC3)cc2)cc1 (stereo not given), COC(=O)c1ccc2nc(-c3ccc(/C=C/C(=O)NC4CCN(Cc5ccccc5)CC4)cc3)[nH]c2c1, CC(=O)Nc1nnc(SCc2c(C)cc(C(C)(C)C)cc2C)s1, O=C(Cc1ccccc1)NC(CCN1CCC(N(C2CC2)S(=O)(=O)c2cccc(C(F)(F)F)c2)CC1)c1ccc(Cl)c(Cl)c1 (stereo not given), CN(C)c1ccc(-c2csc(C(=O)NC3CCN(CCC(C)(C)C)C3)c2)cc1 (stereo not given), Cc1ccc(CNC(=O)[C@H](Cc2ccccc2)Nc2cc(C)nc(Nc3ccccc3)n2)cc1, CCOC(=O)c1cccc(N/C(N)=N/c2nc(C)cc(NCCc3ccccc3)n2)c1, Cc1cccc2[nH]c(-c3ccc(-c4ccc(NC(=O)NCc5ccccc5)cc4)s3)nc12, COc1cccc(NC(=O)Nc2ccc(C)c(-c3ccc(C(=O)Nc4ccncc4)cc3)c2)c1, Cc1ccc(O)c(-c2cc(C(=O)Nc3ccc(S(=O)(=O)N4CCCC(C)C4)cc3)[nH]n2)c1 (stereo not given), CN(C)CCOC(=O)C1(O)CCC2CC1C2(C)C (stereo not given), COc1ccc(C=C2SC(=O)NC2=Nc2ccccc2)c(OC)c1, O=C(Nc1cccc(-c2cccc(-c3nc4ccc(C(F)(F)F)cc4[nH]3)c2)c1)c1ccoc1, Cc1ccc(Sc2ccc(NC(=O)CN3CCN(C(=O)c4ccco4)CC3)cc2)cc1C

biological target: Protein kinase 7 (PK7), Plasmodium falciparum 3D7 (PF3D7_0213400) (UniProt Q7YTF7); test: inhibition of Plasmodium PK7 catalytic activity – biochemical, TCAMS antimalarial set, Kinase-Glo luminescence (AID 1159587); conditions: recombinant PfPK7, Kinase-Glo ATP depletion luminescence
Sequence (Q7YTF7 1-343): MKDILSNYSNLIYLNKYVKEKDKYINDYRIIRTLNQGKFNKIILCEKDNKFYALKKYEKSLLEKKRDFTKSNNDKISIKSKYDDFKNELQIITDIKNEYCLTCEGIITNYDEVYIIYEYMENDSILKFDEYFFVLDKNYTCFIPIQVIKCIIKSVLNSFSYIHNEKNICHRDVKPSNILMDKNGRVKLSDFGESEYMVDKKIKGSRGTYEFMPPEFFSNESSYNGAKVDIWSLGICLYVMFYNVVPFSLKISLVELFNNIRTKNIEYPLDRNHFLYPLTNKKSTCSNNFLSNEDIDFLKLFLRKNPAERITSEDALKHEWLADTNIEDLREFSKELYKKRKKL

outcome, inactive:
O=C(N[C@@H](Cc1ccccc1)C(=O)NC1CCCCC1)c1ccc(O)c(-c2ccc(Cl)c(Cl)c2)c1, O=[N+]([O-])c1ccc2nc(Nc3cccc(C(F)(F)F)c3)c(Nc3cccc(C(F)(F)F)c3)nc2c1, C[C@H](Cc1ccc(CCc2ccc(C[C@@H](C)NC[C@H](O)c3cccc(Cl)c3)cc2)cc1)NC[C@H](O)c1cccc(Cl)c1, COc1ccc2nccc([C@@H](O)CN3CCC(NCc4cc5ccccc5[nH]4)CC3)c2n1, C=CCc1cccc(OC)c1OCCCON1C(N)=NC(N)=NC1(C)C, Cc1ccc2nc(-c3ccc(C=CC(=O)NC4CCN(Cc5ccccc5)CC4)cc3)[nH]c2c1, CCOc1c(OC)ccc2c1CCN(CCN1CCC(CNC(=O)c3ccc(-c4ccc(C#N)cc4)cc3)CC1)C2, Nc1ncc(-c2ccc(F)cc2)c2ccc(-c3cccc(F)c3)cc12, O=C(NCc1ccc(F)cc1)c1cc(Br)cc(N2CCN(c3ccncc3)CC2)c1, O=C(Nc1ccc(Cl)c(Cl)c1)N[C@H]1CCN(CCCCCNC(=O)[C@@H]2C[C@H]2c2ccc(Cl)c(Cl)c2)C1, CCOC(=O)c1ccc(COc2ccc(C)nc2)cc1, CC(=O)Oc1cc(C(=O)Nc2ccc(Cl)cc2)cc2ccccc12, O=C(NC1CCN(c2ccnc3cc(Cl)ccc23)C1)c1ccccc1F (stereo not given), COc1cccc2cc(C(=O)N[C@@H](CC(C)C)C(=O)N[C@H](/C=N/N3CCCC3=O)Cc3ccccc3)oc12, O=c1cc(NCCCNCc2csc(Br)c2Sc2ccc(Cl)cc2)[nH]c2ccccc12, CS(=O)(=O)Cc1ccc(Nc2nccc(NC3CCN(c4nccc(C(F)(F)F)n4)CC3)n2)cc1, CCOc1cc2c(cc1OCC)C(c1ccc(O)c(Cl)c1)NCC2 (stereo not given), COc1cc(CN2CCC(C(=O)Nc3ccc(-c4cccc(C)c4)cc3)CC2)ccc1O, CCCCCCn1c(Sc2ccc(C#N)c([N+](=O)[O-])c2)nnc1-c1ccc(N(C)C)cc1, Cc1ccc(NC(=O)c2ccc(N3CCN(c4ccncc4)CC3)cc2)cc1F, Cc1cccc2[nH]c(-c3cccc(-c4ccc(CNCc5cccc(N)c5)cc4)c3)nc12, O=C1OC2(CN1CC1CCN(Cc3ccc(O)c(Cl)c3)CC1)c1ccccc1-c1ccccc12, CCCN(Cc1nnc(-c2cccs2)o1)C(=O)CSc1nnnn1-c1ccc(C)c(C)c1, CCN1C(=O)N(CCC(C)C)C2(CCN(Cc3ccc(OC)cc3O)CC2)C1=O, COc1ccc2c(NN=Cc3cccc([N+](=O)[O-])c3)cc(C)nc2c1, Cn1cncc1C(=O)Nc1cccc(-c2cccc(-c3nc4ccc(C(F)(F)F)cc4[nH]3)c2)c1, N#Cc1ccc(-c2ccc(OCC(O)CN3CCCN(C(=O)C(c4ccc5c(c4)OCO5)N4CCN(C/C=C/c5ccccc5)CC4)CC3)cc2)cc1 (stereo not given), COC(=O)c1ccc2nc(-c3ccc(/C=C/C(=O)NC4CCN(Cc5ccccc5)CC4)cc3)[nH]c2c1, CC(=O)Nc1nnc(SCc2c(C)cc(C(C)(C)C)cc2C)s1, O=C(Cc1ccccc1)NC(CCN1CCC(N(C2CC2)S(=O)(=O)c2cccc(C(F)(F)F)c2)CC1)c1ccc(Cl)c(Cl)c1 (stereo not given), CN(C)c1ccc(-c2csc(C(=O)NC3CCN(CCC(C)(C)C)C3)c2)cc1 (stereo not given), Cc1ccc(CNC(=O)[C@H](Cc2ccccc2)Nc2cc(C)nc(Nc3ccccc3)n2)cc1, CCOC(=O)c1cccc(N/C(N)=N/c2nc(C)cc(NCCc3ccccc3)n2)c1, Cc1cccc2[nH]c(-c3ccc(-c4ccc(NC(=O)NCc5ccccc5)cc4)s3)nc12, COc1cccc(NC(=O)Nc2ccc(C)c(-c3ccc(C(=O)Nc4ccncc4)cc3)c2)c1, Cc1ccc(O)c(-c2cc(C(=O)Nc3ccc(S(=O)(=O)N4CCCC(C)C4)cc3)[nH]n2)c1 (stereo not given), CN(C)CCOC(=O)C1(O)CCC2CC1C2(C)C (stereo not given), COc1ccc(C=C2SC(=O)NC2=Nc2ccccc2)c(OC)c1, O=C(Nc1cccc(-c2cccc(-c3nc4ccc(C(F)(F)F)cc4[nH]3)c2)c1)c1ccoc1, Cc1ccc(Sc2ccc(NC(=O)CN3CCN(C(=O)c4ccco4)CC3)cc2)cc1C
